Holding throughout (assay type): functional
In assay [1] the test system is Plasmodium falciparum. The assay can be described thus: GSK_TCMDC: Inhibition of Plasmodium falciparum 3D7 in whole red blood cells, using parasite LDH activity as an index of growth. Test compounds present at 2uM.
In assay [2] the test system is Plasmodium falciparum. Nature of the assay: GSK_TCMDC: Inhibition of Plasmodium falciparum Dd2 in whole red blood cells, using parasite LDH activity as an index of growth. Test compounds present at 2uM.
In another assay the test system is HepG2. Nature of the assay: GSK_TCMDC: Percent inhibition of human HepG2 cell line. Test compounds present at 10uM.

The Inhibition is the relative decrease from the control value, in per cent. Low values mean little suppression, high ones strong suppression. As to `COc1ccc(-c2ccc(NC(=O)c3ccc(Cl)cc3)cc2)cc1CN1CCCN(C)CC1.O=C(O)C(F)(F)F`, the results for the Inhibition with Plasmodium falciparum [1], with Plasmodium falciparum [2] and in the assay with HepG2 were 93%, 61% and 27%, respectively.

As to `CC(C)CCN(Cc1cncn1Cc1cccc(C(F)(F)F)c1)C(=O)c1cncc(-c2ccccc2)c1`, the Inhibition is reported as 100% with Plasmodium falciparum [1], 4% with Plasmodium falciparum [2] and 15% in the assay on HepG2.

As for `Cn1cnc(CCNC(=O)c2ccc(-c3ccc(-c4nc5cc(F)ccc5[nH]4)cc3)cc2)c1`, the results for the Inhibition in the assay on Plasmodium falciparum [1], in the assay with Plasmodium falciparum [2] and in the assay on HepG2 were 92%, 15% and 17%, respectively.

For the compound `COc1ccc2nccc([C@@H](O)CN3CCC(NC(=O)[C@@H]4Cc5ccccc5CN4C(=O)OC(C)(C)C)CC3)c2c1`, the Inhibition was 92% in the assay with Plasmodium falciparum [1], 61% in the assay on Plasmodium falciparum [2] and 15% in the assay on HepG2.

As to `Cc1ccc(CN2CCN(CC(O)COc3ccc4c(c3)CCC4)CC2)cc1` (stereo not drawn), the Inhibition in the assay on Plasmodium falciparum [1] was 95%; in the assay on Plasmodium falciparum [2], 0%; in the assay with HepG2, 0%.

Turning to `O=C(Nc1cccc(CCNCc2ccccc2)c1)Nc1cccc2ccccc12.O=C(O)C(F)(F)F`, the Inhibition in the assay with Plasmodium falciparum [1] amounted to 100%; in the assay with Plasmodium falciparum [2], 8%; with HepG2 it was 13%.

For `COCCNc1nc(N2CCC(CNC(=O)c3ccc(-c4ccc(C(=O)N(C)C)cc4C)cc3)CC2)nc2cc(OC)c(OC)cc12`, the Inhibition in the assay with Plasmodium falciparum [1] came out at 98%; in the assay with Plasmodium falciparum [2] it was 97%; in the assay on HepG2, 12%.

For `O=C(C=Cc1ccc(Cl)c(Cl)c1)NCCCCCN1CCCC(CCCNS(=O)(=O)c2cccc3cccnc23)C1` (stereo not drawn), the Inhibition in the assay with Plasmodium falciparum [1] was 96%; in the assay with Plasmodium falciparum [2], 16%; with HepG2, 37%.

As to `Cl.Clc1ccc(OCCC2CCN(CCCCCCCN3CCC(CCOc4ccc(Cl)c(Cl)c4)CC3)CC2)cc1Cl`, the Inhibition was 99% in the assay on Plasmodium falciparum [1], 82% in the assay on Plasmodium falciparum [2] and 100% in the assay on HepG2.

For `COc1ccc(N2C(N)=NC(N)=NC2(C)C)cc1OC.Cl`, the values for the Inhibition with Plasmodium falciparum [1], in the assay on Plasmodium falciparum [2] and in the assay on HepG2 were 95%, 0% and 13%, respectively.

As to `CCCCCC(C)N/C(=N/c1cccc(Cl)c1Cl)Nc1ccc(C#N)cc1O` (stereo not drawn), the Inhibition in the assay on Plasmodium falciparum [1] came to 100%; with Plasmodium falciparum [2], 98%; in the assay with HepG2, 28%.

For the compound `O=C(O)C(F)(F)F.O=S(=O)(NC1CCN(c2ccnc3cc(Cl)ccc23)C1)c1ccc(F)cc1` (stereo not drawn), the results for the Inhibition in the assay on Plasmodium falciparum [1], in the assay with Plasmodium falciparum [2] and in the assay with HepG2 were 98%, 88% and 3%, respectively.

On to `COc1ccc(Nc2nccc(N3CCC(NS(=O)(=O)c4ccc(NC(C)=O)cc4)C3)n2)cc1` (stereo not drawn), for which the Inhibition in the assay on Plasmodium falciparum [1] amounted to 100%; in the assay on Plasmodium falciparum [2], 16%; with HepG2 it was 3%.

Turning to `N=C(N)CCN(Cc1ccccc1)c1ccc(Cl)cc1`, the Inhibition with Plasmodium falciparum [1] was 98%; in the assay with Plasmodium falciparum [2], 98%; in the assay on HepG2 it was 1%.

As for `CS(=O)(=O)Cc1ccc(Nc2nccc(-c3c(-c4cccc(NC(=O)c5c(F)cccc5F)c4)nn4ncccc34)n2)cc1`, the Inhibition is given as 97% in the assay on Plasmodium falciparum [1], 93% with Plasmodium falciparum [2] and 86% in the assay on HepG2.

With `CC(C)(C)NCC(O)COc1ccc(Cl)cc1C1=NNC(=O)CC1.Cl` (stereo not drawn), the Inhibition came out at 96% with Plasmodium falciparum [1], 0% in the assay on Plasmodium falciparum [2] and 6% with HepG2.

Consider `CCN(CC)c1ccc(-c2nc3cc(Cl)cnc3[nH]2)cc1`, for which the Inhibition in the assay on Plasmodium falciparum [1] stood at 85%; in the assay on Plasmodium falciparum [2], 85%; in the assay on HepG2, 16%.

Regarding `COc1ccc(CNC2Cc3ccccc3C2)cc1-c1ccc(S(=O)(=O)NCCc2ccccn2)s1.O=C(O)C(F)(F)F`, the figures for the Inhibition with Plasmodium falciparum [1], with Plasmodium falciparum [2] and in the assay with HepG2 were 92%, 22% and 11%, respectively.

With `COc1ccc(NS(=O)(=O)c2ccc(C(=O)Nc3ccc(OC(F)(F)F)cc3)cc2)cc1N1CCN(CC2CC2)CC1.O=C(O)C(F)(F)F`, the Inhibition in the assay with Plasmodium falciparum [1] turned out to be 89%; in the assay on Plasmodium falciparum [2], 0%; with HepG2, 18%.

With `Cc1nc2ccc3ccc(CNc4ccc5c(c4)CN([C@H](CCC(=O)O)C(=O)O)C5=O)cc3c2c(=O)[nH]1`, the Inhibition in the assay on Plasmodium falciparum [1] stood at 87%; in the assay on Plasmodium falciparum [2] it was 90%; in the assay with HepG2, 38%.

Consider `Clc1ccc(Nc2nc(NCc3ccccc3)nc(N/N=C/c3ccccn3)n2)cc1`, for which the results for the Inhibition in the assay with Plasmodium falciparum [1], in the assay with Plasmodium falciparum [2] and in the assay with HepG2 were 99%, 91% and 41%, respectively.

With `O=C(Nc1cccc(C(F)(F)F)c1)c1ccc(S(=O)(=O)NCC2CCN(CC3CCCCC3)CC2)cc1.O=C(O)C(F)(F)F`, the Inhibition is listed as 100% in the assay on Plasmodium falciparum [1], 49% with Plasmodium falciparum [2] and 24% in the assay on HepG2.

With `COc1ccc(CNC(=O)NC2CCN(c3ccnc(Nc4ccc(F)cc4)n3)CC2)cc1`, the Inhibition with Plasmodium falciparum [1] is on record as 87%; with Plasmodium falciparum [2], 4%; in the assay on HepG2, 16%.

`CCCCCN1CCN(Cc2cccc(NC(=O)c3ccc(Cl)c(Cl)c3)c2)CC1.O=C(O)C(F)(F)F`: the Inhibition with Plasmodium falciparum [1] worked out at 90%; in the assay on Plasmodium falciparum [2] it was 33%; in the assay on HepG2, 24%.

For `O=C(/C=C/c1ccc(Cl)c(Cl)c1)NCCCCCN1CCC(CCNC(=O)C2(c3ccc(Cl)cc3)CC2)CC1`, the results for the Inhibition in the assay with Plasmodium falciparum [1], with Plasmodium falciparum [2] and in the assay on HepG2 were 91%, 16% and 96%, respectively.

As to `CC(CN1CCN(C)CC1)C(=O)Nc1cccc(-c2cccc(-c3nc4ccccc4[nH]3)c2)c1` (stereo not drawn), the Inhibition was 88% with Plasmodium falciparum [1], 19% in the assay with Plasmodium falciparum [2] and 23% with HepG2.

Consider `O=C(NCCN1CCC(c2ccncc2)CC1)c1ccc(Nc2nccc(Nc3ccc(Oc4ccccc4)cc3)n2)cc1`, for which the Inhibition with Plasmodium falciparum [1] is recorded as 100%; with Plasmodium falciparum [2] it was 90%; with HepG2, 17%.

For `Cc1cc2nc(-c3ccc(SCC(=O)Nc4ccc5c(c4)OCCO5)nc3)[nH]c2cc1C`, the Inhibition in the assay on Plasmodium falciparum [1] came out at 85%; with Plasmodium falciparum [2], 6%; in the assay with HepG2 it was 17%.

Take `COc1ccccc1C1CCN(C2CCC(NC(=O)/C=C/c3cc(C(F)(F)F)cc(C(F)(F)F)c3)CC2)CC1` (stereo not drawn): the results for the Inhibition in the assay with Plasmodium falciparum [1], in the assay with Plasmodium falciparum [2] and with HepG2 were 92%, 21% and 31%, respectively.

Consider `COc1ccc2ncc(Cl)c([C@@H](O)CN3CCC(NCc4cc5c(cn4)OCCO5)CC3)c2c1.Cl`, for which the Inhibition in the assay on Plasmodium falciparum [1] is 100%; in the assay with Plasmodium falciparum [2], 100%; with HepG2, 8%.

Turning to `CCCNCc1ccc(-c2ccc(CN(CCOC)C(=O)COc3ccccc3Cl)cc2)nc1.O=C(O)C(F)(F)F`, the Inhibition in the assay on Plasmodium falciparum [1] was 96%; with Plasmodium falciparum [2], 29%; in the assay on HepG2, 0%.

The values above are taken from ChEMBL document CHEMBL1157539, “Thousands of chemical starting points for antimalarial lead identification” (Nature, 2010).
